According to PubChem BioAssay (NCI):
This is part of a sample that, as a whole, favours compounds with a hit. Of some 79,000 tested, about 15% had one in any assay. A number with no mark means an inactive call. Activity calls are given as the source filed them. Cut-off read from the data, not from the text of the source: active = growth inhibition above about 70%; inactive = the rest.

Legend:
[1] = NCI Yeast Anticancer Drug Screen. Data for the rad52 strain (AID 147);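 note: 0% = growth of vehicle-treated control cultures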; settings: S. cerevisiae rad52 mutant growth inhibition, active compounds read high
In short: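 Screen used a yeast mutant impaired in DNA repair. After compound exposure, growth was measured. Values reflect inhibition compared with vehicle-treated cells.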

[2] = NCI Yeast Anticancer Drug Screen. Data for the wt1 strain (AID 149);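 note: 0% = growth of vehicle-treated wt1 cultures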; settings: S. cerevisiae wt1 strain (SPY 50644) growth inhibition, active compounds read high
In short: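 Growth inhibition read against vehicle controls after compound exposure of the wt1 yeast strain.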

[3] = NCI Yeast Anticancer Drug Screen. Data for the rad50EPP+ strain (AID 151);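 note: 0% = growth of vehicle-treated control cultures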; settings: S. cerevisiae rad50 mutant strain, active compounds read high
In short: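 Exposing the rad50EPP+ strain to each compound, growth was compared with vehicle-only cultures to give inhibition.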

[4] = NCI Yeast Anticancer Drug Screen. Data for the mgt1 strain (AID 153); settings: S. cerevisiae mgt1 mutant growth inhibition, active compounds read high
In short: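 Genetically defined yeast (mgt1) treated with compound; inhibition of growth expressed against vehicle-treated controls.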

[5] = NCI Yeast Anticancer Drug Screen. Data for the rad50 strain (AID 155);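 note: 0% = growth of vehicle-only cultures of the same strain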; settings: S. cerevisiae rad50 strain growth inhibition, active compounds read high
In short: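 Readout: growth inhibition relative to vehicle-treated cultures. Compound exposure was carried out in a genetically defined yeast strain deficient in DNA damage repair.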

[6] = NCI Yeast Anticancer Drug Screen. Data for the mec2-1 strain (AID 157); settings: S. cerevisiae mec2-1 strain, active compounds read high
In short: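 Readout is yeast growth inhibition, normalised to vehicle-treated controls, in the mec2-1 strain exposed to compound.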

[7] = NCI Yeast Anticancer Drug Screen. Data for the rad14 strain (AID 159);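 note: 0% = growth of vehicle-treated control cultures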; settings: S. cerevisiae rad14 strain growth inhibition, active compounds read high
In short: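 Growth inhibition vs vehicle controls; genetically altered yeast strain (DNA damage repair defect) treated with test compounds.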

[8] = NCI Yeast Anticancer Drug Screen. Data for the sgs1 mgt1 strain (AID 161);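 note: 0% = growth of cultures given vehicle only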; settings: S. cerevisiae sgs1 mgt1 strain, active compounds read high
In short: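 Yeast cells carrying a defined DNA-repair defect were exposed to test compounds. Growth inhibition was measured relative to vehicle-treated controls.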

[9] = NCI Yeast Anticancer Drug Screen. Data for the CLN2oe strain (AID 163);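 note: 0% = growth of vehicle-only control cultures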; settings: S. cerevisiae CLN2oe strain, active compounds read high
In short: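 Values reflect how much compound exposure reduced yeast growth, referenced to vehicle-exposed cells. Assay organism is a strain with a defined genetic change affecting cell-cycle control.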

[10] = NCI Yeast Anticancer Drug Screen. Data for the cln2 rad14 strain (AID 165);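 note: 0% = growth equal to vehicle treated cultures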; settings: S. cerevisiae cln2 rad14 strain, active compounds read high
In short: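 Relative to vehicle controls, growth inhibition of compound-treated cln2 rad14 yeast was recorded.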

[11] = NCI Yeast Anticancer Drug Screen. Data for the bub3 strain (AID 167); settings: S. cerevisiae bub3 mutant strain, active compounds read high
In short: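 Readout: yeast growth inhibition, expressed relative to vehicle-only wells. The test organism is a mutant strain from a panel with lesions in DNA repair or checkpoint genes.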

[12] = NCI Yeast Anticancer Drug Screen. Data for the wt2 strain (AID 169);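 note: 0% = growth of vehicle-treated yeast cultures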; settings: S. cerevisiae wt2 strain growth inhibition, active compounds read high
In short: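 Values express reduction in yeast growth under compound treatment, referenced to vehicle-treated cells.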

[13] = NCI Yeast Anticancer Drug Screen. Data for the mlh1 strain (AID 171);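 note: 0% = growth of vehicle-treated control cultures of the same strain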; settings: S. cerevisiae mlh1 strain growth inhibition, active compounds read high
In short: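 Steps: expose the defined-mutant yeast strain to compound; expose a parallel culture to vehicle; measure growth; express compound effect as inhibition relative to the vehicle culture.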

[14] = NCI Yeast Anticancer Drug Screen. Data for the sgs1 strain (AID 173);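 note: 0% = growth of vehicle-only control cultures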; settings: S. cerevisiae sgs1 mutant, active compounds read high
In short: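 Treat defined-mutant yeast with compound; measure growth; calculate inhibition relative to vehicle-treated cells.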

[15] = NCI Yeast Anticancer Drug Screen. Data for the mlh1 rad18 strain (AID 175); settings: S. cerevisiae mlh1 rad18 strain growth inhibition, active compounds read high
In short: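 Test agents were incubated with a yeast strain of defined genotype (DNA damage repair defect). Inhibition of growth was derived by comparison with vehicle-exposed cultures.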

[16] = NCI Yeast Anticancer Drug Screen. Data for the rad18 strain (AID 177); settings: S. cerevisiae rad18 mutant growth inhibition, active compounds read high
In short: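 A genetically defined yeast mutant impaired in DNA damage repair was treated with test compounds, then its growth was measured against cultures receiving vehicle alone.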

[17] = at 5.0 µM (retest, dose inferred, filed as 0.5)
[18] = at 50.0 µM (retest, dose inferred, filed as 5.0)

O=C1C=C(CN(CCCl)CCCl)C(=O)C=C1CN(CCCl)CCCl
growth inhibition ([1]; at 1.2 µM): 0% | growth inhibition ([1]; at 3.7 µM): 0% | growth inhibition ([1]; at 11.0 µM): 4% | growth inhibition ([1]; at 33.0 µM): 14% | growth inhibition ([1]; at 100.0 µM): 46% | growth inhibition ([2]; at 1.2 µM): -3% | growth inhibition ([2]; at 3.7 µM): 0% | growth inhibition ([2]; at 11.0 µM): 1% | growth inhibition ([2]; at 33.0 µM): 3% | growth inhibition ([2]; at 100.0 µM): 4% | growth inhibition ([3]; at 1.2 µM): 1% | growth inhibition ([3]; at 3.7 µM): -2% | growth inhibition ([3]; at 11.0 µM): 0% | growth inhibition ([3]; at 33.0 µM): 3% | growth inhibition ([3]; at 100.0 µM): 13% | growth inhibition ([4]; at 1.2 µM): -5% | growth inhibition ([4]; at 3.7 µM): 0% | growth inhibition ([4]; at 11.0 µM): -1% | growth inhibition ([4]; at 33.0 µM): -1% | growth inhibition ([4]; at 100.0 µM): 0% | growth inhibition ([5]; at 1.2 µM): -1% | growth inhibition ([5]; at 3.7 µM): -1% | growth inhibition [5, 17]: 1% | growth inhibition ([5]; at 11.0 µM): 0% | growth inhibition ([5]; at 33.0 µM): 12% | growth inhibition [5, 18]: 32% | growth inhibition ([5]; at 50.0 µM): 14.8% | growth inhibition ([5]; at 100.0 µM): 35% | growth inhibition ([6]; at 1.2 µM): -5% | growth inhibition ([6]; at 3.7 µM): -8% | growth inhibition [6, 17]: 0% | growth inhibition ([6]; at 11.0 µM): -3% | growth inhibition ([6]; at 33.0 µM): 3% | growth inhibition [6, 18]: 12% | growth inhibition ([6]; at 50.0 µM): 26.1% | growth inhibition ([6]; at 100.0 µM): 15% | growth inhibition ([7]; at 1.2 µM): 1% | growth inhibition ([7]; at 3.7 µM): 4% | growth inhibition ([7]; at 11.0 µM): 9% | growth inhibition ([7]; at 33.0 µM): 28% | growth inhibition ([7]; at 100.0 µM): 61% | growth inhibition [8, 17]: -2% | growth inhibition [8, 18]: 24% | growth inhibition ([8]; at 50.0 µM): 35.2% | growth inhibition ([9]; at 1.2 µM): -7% | growth inhibition ([9]; at 3.7 µM): -8% | growth inhibition ([9]; at 11.0 µM): -11% | growth inhibition ([9]; at 33.0 µM): -7% | growth inhibition ([9]; at 100.0 µM): -12% | growth inhibition [10, 17]: -3% | growth inhibition [10, 18]: 8% | growth inhibition ([10]; at 50.0 µM): 7.6% | growth inhibition ([11]; at 1.2 µM): -2% | growth inhibition ([11]; at 3.7 µM): -6% | growth inhibition [11, 17]: -1% | growth inhibition ([11]; at 11.0 µM): -7% | growth inhibition ([11]; at 33.0 µM): -6% | growth inhibition [11, 18]: 8% | growth inhibition ([11]; at 50.0 µM): 1.95% | growth inhibition ([11]; at 100.0 µM): -9% | growth inhibition ([12]; at 1.2 µM): 0% | growth inhibition ([12]; at 3.7 µM): -3% | growth inhibition ([12]; at 11.0 µM): -1% | growth inhibition ([12]; at 33.0 µM): -1% | growth inhibition ([12]; at 100.0 µM): 4% | growth inhibition ([13]; at 1.2 µM): -1% | growth inhibition ([13]; at 3.7 µM): -1% | growth inhibition ([13]; at 11.0 µM): -1% | growth inhibition ([13]; at 33.0 µM): 2% | growth inhibition ([13]; at 100.0 µM): 6% | growth inhibition ([14]; at 1.2 µM): 0% | growth inhibition ([14]; at 3.7 µM): 1% | growth inhibition ([14]; at 11.0 µM): 1% | growth inhibition ([14]; at 33.0 µM): 12% | growth inhibition ([14]; at 100.0 µM): 28% | growth inhibition [15, 17]: 2% | growth inhibition [15, 18]: 36% | growth inhibition ([15]; at 50.0 µM): 73.6% (active) | growth inhibition ([16]; at 1.2 µM): 4% | growth inhibition ([16]; at 3.7 µM): 13% | growth inhibition ([16]; at 11.0 µM): 29% | growth inhibition ([16]; at 33.0 µM): 86% (active) | growth inhibition ([16]; at 100.0 µM): 90% (active)

O=C(c1ccccc1)C1C(c2ccccc2[N+](=O)[O-])N1C1CCCCC1 (stereo unspecified)
growth inhibition ([1]; at 1.2 µM): -1% | growth inhibition ([1]; at 3.7 µM): 7% | growth inhibition ([1]; at 11.0 µM): 30% | growth inhibition ([1]; at 33.0 µM): 80% (active) | growth inhibition ([1]; at 100.0 µM): 89% (active) | growth inhibition ([2]; at 1.2 µM): -1% | growth inhibition ([2]; at 3.7 µM): 1% | growth inhibition ([2]; at 11.0 µM): 8% | growth inhibition ([2]; at 33.0 µM): 41% | growth inhibition ([2]; at 100.0 µM): 80% (active) | growth inhibition ([3]; at 1.2 µM): 5% | growth inhibition ([3]; at 3.7 µM): 19% | growth inhibition ([3]; at 11.0 µM): 48% | growth inhibition ([3]; at 33.0 µM): 80% (active) | growth inhibition ([3]; at 100.0 µM): 82% (active) | growth inhibition ([4]; at 1.2 µM): 1% | growth inhibition ([4]; at 3.7 µM): 2% | growth inhibition ([4]; at 11.0 µM): 10% | growth inhibition ([4]; at 33.0 µM): 52% | growth inhibition ([4]; at 100.0 µM): 83% (active) | growth inhibition ([5]; at 1.2 µM): 2% | growth inhibition ([5]; at 3.7 µM): 3% | growth inhibition [5, 17]: -2% | growth inhibition ([5]; at 11.0 µM): 28% | growth inhibition ([5]; at 33.0 µM): 71% (active) | growth inhibition [5, 18]: 72% (active) | growth inhibition ([5]; at 50.0 µM): 96.9% (active) | growth inhibition ([5]; at 100.0 µM): 84% (active) | growth inhibition ([6]; at 1.2 µM): 4% | growth inhibition ([6]; at 3.7 µM): 10% | growth inhibition [6, 17]: 1% | growth inhibition ([6]; at 11.0 µM): 23% | growth inhibition ([6]; at 33.0 µM): 66% | growth inhibition [6, 18]: 58% | growth inhibition ([6]; at 50.0 µM): 94.7% (active) | growth inhibition ([6]; at 100.0 µM): 88% (active) | growth inhibition ([7]; at 1.2 µM): -1% | growth inhibition ([7]; at 3.7 µM): 3% | growth inhibition ([7]; at 11.0 µM): 7% | growth inhibition ([7]; at 33.0 µM): 13% | growth inhibition ([7]; at 100.0 µM): 64% | growth inhibition [8, 17]: 15% | growth inhibition [8, 18]: 75% (active) | growth inhibition ([8]; at 50.0 µM): 93.6% (active) | growth inhibition ([9]; at 1.2 µM): -4% | growth inhibition ([9]; at 3.7 µM): -2% | growth inhibition ([9]; at 11.0 µM): 3% | growth inhibition ([9]; at 33.0 µM): 38% | growth inhibition ([9]; at 100.0 µM): 78% (active) | growth inhibition [10, 17]: -18% | growth inhibition [10, 18]: 13% | growth inhibition ([10]; at 50.0 µM): 83.2% (active) | growth inhibition ([11]; at 1.2 µM): -11% | growth inhibition ([11]; at 3.7 µM): -2% | growth inhibition [11, 17]: -4% | growth inhibition ([11]; at 11.0 µM): -14% | growth inhibition ([11]; at 33.0 µM): 70% (active) | growth inhibition [11, 18]: 72% (active) | growth inhibition ([11]; at 50.0 µM): 95% (active) | growth inhibition ([11]; at 100.0 µM): 87% (active) | growth inhibition ([12]; at 1.2 µM): 1% | growth inhibition ([12]; at 3.7 µM): 3% | growth inhibition ([12]; at 11.0 µM): 11% | growth inhibition ([12]; at 33.0 µM): 62% | growth inhibition ([12]; at 100.0 µM): 84% (active) | growth inhibition ([13]; at 1.2 µM): 4% | growth inhibition ([13]; at 3.7 µM): 8% | growth inhibition ([13]; at 11.0 µM): 19% | growth inhibition ([13]; at 33.0 µM): 45% | growth inhibition ([13]; at 100.0 µM): 90% (active) | growth inhibition ([14]; at 1.2 µM): 9% | growth inhibition ([14]; at 3.7 µM): 21% | growth inhibition ([14]; at 11.0 µM): 52% | growth inhibition ([14]; at 33.0 µM): 85% (active) | growth inhibition ([14]; at 100.0 µM): 91% (active) | growth inhibition [15, 17]: 0% | growth inhibition [15, 18]: 80% (active) | growth inhibition ([15]; at 50.0 µM): 96.2% (active) | growth inhibition ([16]; at 1.2 µM): 10% | growth inhibition ([16]; at 3.7 µM): 23% | growth inhibition ([16]; at 11.0 µM): 65% | growth inhibition ([16]; at 33.0 µM): 88% (active) | growth inhibition ([16]; at 100.0 µM): 91% (active)
